From PubChem BioAssay AID743169 (National Center for Advancing Translational Sciences (NCATS), 2013) come the findings set out here.

The source made the active and inactive calls. The call rests on the fitted dose curve; in most records, active means well fitted curve in the direction sought with a large enough effect; inactive means no such curve, though single readings can be large or run the other way.

The assay addresses L-lactate dehydrogenase A chain (human) (UniProt V9HWB9). In words: Extended Characterization of HPGD Inhibitors: Counterscreen Against LDHA. As to conditions: LDHA enzyme, diaphorase/resazurin coupled fluorescence; series mostly up to 57.1 µM; activity change, negative = inhibition: at the top concentration. An excerpt: The central role of HPGD is to inactivate prostaglandins such as prostaglandin E2 (PGE2) or prostaglandin D2 (PGD2). These prostaglandins are involved in a number of processes, including inflammation, differentiation, and cellular signaling, which makes HPGD an important target for pharmacological intervention. A number of prostaglandins of particular biological interest have been identified as substrates of HPGD. […] Over-production of PGE2 has been reported to promote tumor-associated neovascularization, cell proliferation, and tumor growth. […] In order to further characterize the compounds, we ran them against an LDHA counterscreen. LDHA converts pyruvate to lactate while regenerating NAD+ from NADH. LDHA enzymatic activity is then coupled to the activity of diaphorase, which reversibly catalyzes the reaction of […] while simultaneously reducing resazurin to the fluorescent resorufin. This change in fluorescence signal (excitation 544 nm; emission, 590 nm) was monitored using the ViewLux CCD imager (Perkin Elmer). Data were normalized against no enzyme control wells and no compound control wells. NIH Chemical Genomics Center [NCGC] NIH Molecular Libraries Probe Centers Network [MLPCN] MLPCN Grant: MH084681 Assay Submitter (PI): Structural Genomics Consortium
3 uL of LDHA enzyme in assay buffer are added to plate before 23 nL of compound/control are pinned into the solution. After a 15 min incubation, 1 uL of NADH (60 uM final) and sodium pyruvate (160 uM final) are added, incubated at 8 min at RT before another 1 uL of Diaphorase / Resazurin is added. The plate is read on the ViewLux after a 10 min RT incubation
(In general: Counterscreens check selectivity or assay interference.)
Turning to `COc1ccc(-n2cnc3cc(C(=O)N4CCCCC4)ccc32)cc1`, the “activity change, negative = inhibition” value was -0.645% (inactive).

As for `O=C(c1ccc2c(c1)ncn2-c1cccc(Cl)c1)N1CCCCC1`, the “activity change, negative = inhibition” value was 6.78% (inactive).

With `Cc1cc(-c2nnc3n2CCCCC3)c(C)n1-c1cccc(Cl)c1`, the “activity change, negative = inhibition” value is 9.93% (inactive).

Consider `Cc1cccc(-n2cnc3cc(C(=O)N4CCCC(C)(C)C4)ccc32)c1`, for which the “activity change, negative = inhibition” value is 4.22% (inactive).

As to `O=C(c1ccc2c(c1)ncn2-c1cccc(C(F)(F)F)c1)N1CCCCC1`, the “activity change, negative = inhibition” value is 0.565% (inactive).

Regarding `Cc1cc(-c2nnc3n2CCCCC3)c(C)n1-c1cccc(C(F)(F)F)c1`, the “activity change, negative = inhibition” value is 4.3% (inactive).

Regarding `Cc1cccc(-n2cnc3cc(C(=O)N4CCCC(C(F)(F)F)C4)ccc32)c1` (stereo not given), the “activity change, negative = inhibition” value was -12.2% (inactive).

Turning to `Cc1ccc(-n2c(C)cc(-c3nnc4n3CCCCC4)c2C)cc1`, the “activity change, negative = inhibition” value was 1.62% (inactive).

`Cc1cc(-c2nnc3n2CCCCC3)c(C)n1-c1ccc(Cl)c(Cl)c1`: the “activity change, negative = inhibition” value was 3.58% (inactive).

As for `Cc1cc(-c2nnc3n2CCCCC3)c(C)n1-c1cccc(C#N)c1`, the “activity change, negative = inhibition” value was 8.07% (inactive).
